# Laboratory results as given in PubChem BioAssay AID651995 (Sanford-Burnham Center for Chemical Genomics, 2013).
# The whole screen tested about 2,500 compounds, of which about 480 (19%) were called active.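 The calls were made as follows: active = mean inhibition above about 25% (limit read from the data); inactive = the rest.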 The full list was thinned out, with actives kept by preference.
# Assay: inhibitors of Wnt3a-driven luciferase in Wnt-LIGHT cells – cell-based, luminescence, single concentration, counter-screen for Gli-SUFU antagonist project, confirmation (AID 651995)
# Conditions: Wnt3a-driven luciferase reporter, at 6.25 µM, stronger effect = higher value
row,SMILES,inhibition
1,CCOc1cccc(=NC2CCCCC2)c2c(C)[nH]c(C)c12,26.5% (active)
